# BRCT inh green: inhibitors of human BRCA1 BRCT-phosphoprotein interaction (green fluorophore); Potency, µM (doses to about 76.9 µM), hits mostly inhibitors; BRCA1 BRCT-phosphopeptide binding, green fluorescence polarization; P38398; 75,000 tested, 0.05% active
#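 Fluorescence polarization: His-tagged BRCT (~35 kDa BRCA1 C-terminus, 250 nM) bound to 100 nM fluorescein-labeled phosphorylated 10-aa BACH1 peptide, pH 7.3 phosphate buffer with DTT and Tween 20. Compounds incubated 12 min at room temperature; inhibition read as lowered polarization.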
# HEK293 cAMP cs: raises cAMP in parental HEK293 cells, TSHR agonist counter-screen. Potency, µM (titrated, usually from 57.1 µM), actives largely listed as activators. 73,000 tested, 2.5% active. parental HEK293 CNG cAMP sensor, membrane potential fluorescence; note: nearly all actives have a fitted effect of over 55% in size
#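 Parental HEK 293 cells stably expressing a modified CNG channel (no TSHR) report cAMP rise as membrane depolarization. Membrane potential dye with 100 uM RO 20-1724 was loaded for 60 min at room temperature, then compound added for 30 min; fluorescence read at 590 nm.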
# TSHR ag: TSH receptor (human) agonism. HEK293-CNG-TSHR cells (CNG channel as cAMP sensor), membrane potential dye, cAMP. P16473. Potency, µM (doses to about 57.1 µM), actives largely listed as activators. 73,000 tested, 0.48% active; active = well fitted activation curve with a large enough effect in the main read-out, with a control signal flat, not every such curve was filed as active; inconclusive = small, poorly fitted or top-dose-only effect, or a change in a side signal; inactive = no such curve, though single readings can be large or run the other way; reference of the percent scale not stated here;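 note: the control signal comes from parental cells without the receptor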
#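 HEK 293 cells stably expressing TSHR and a modified CNG channel, with CNG-only parental cells as counterscreen, were preloaded 60 min at room temperature with membrane potential dye containing 100 uM RO 20-1724. Compound exposure was 30 min, and depolarization was read as fluorescence at 590 nm.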
# YjeE inh: YjeE (TsaE) inhibition, E. coli; P0AF67; purified YjeE enzyme, qHTS inhibition assay; Potency, µM; 71,000 tested, 0.05% active
#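 Purified YjeE (10 uM) with BODIPY Texas Red-labeled ADP probe (2 uM); compounds pin-transferred, 15 min at room temperature. Binding inhibition read as decreased fluorescence polarization; ADP titration as control.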
# BRCT PPI red: inhibitors of human BRCA1 BRCT-phosphoprotein interaction (red fluorophore); P38398; BRCT-phosphopeptide binding, red fluorescence polarization; Potency, µM (doses to about 76.9 µM), most hits filed as inhibitors; 75,000 tested, 0.03% active
#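 Fluorescence polarization: 100 nM His-tagged BRCA1 BRCT with 100 nM TAMRA-labelled phospho-BACH1 decapeptide, phosphate buffer pH 7.3 with 150 mM NaCl, DTT, 0.01% Tween 20; 12 min RT. Binding inhibition seen as FP decrease.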
# Hsp90 Hop PPI: changes Hsp90-Hop TPR2A binding signal, up or down | AlphaScreen TPR2A-His6 binding biotin-Hsp90 C-terminal peptide | 71,000 tested, 0.44% active | Potency, µM (titrated, usually from 57 µM) | AID 595; active = well fitted curve in either direction with a large enough effect; inconclusive = small, poorly fitted or top-dose-only effect, or another doubt
# Numbers stand for hits; i = inactive; ? = inconclusive; nt = no result shown; [ ] = dose if it differs, or a comment. Only some compounds are listed: those with a hit (about 3.3% of all), similar ones and a draw of the others. Unless noted, calls come from the whole dose curve; as a rule, active = well fitted curve in the direction sought with a large enough effect; inconclusive = small, poorly fitted or top-dose-only effect, or another doubt; inactive = no such curve, though single readings can be large; an effect the other way counts as inactive or inconclusive.
SMILES,BRCT inh green,HEK293 cAMP cs,TSHR ag,YjeE inh,BRCT PPI red,Hsp90 Hop PPI
COc1ccccc1CN(Cc1cc2cc(C)ccc2[nH]c1=O)Cc1nnnn1Cc1ccco1,i,20µM,?,i,i,i
CCN1C(=O)[C@@H]2[C@H]3C(=CC[C@@H]2C1=O)C1(OCCCO1)[C@H]1O[C@@H]1[C@H]3O,i[15.4 µM],i[11.4 µM],i[11.4 µM],nt,i[15.4 µM],nt
CCC1Oc2ccc(C)cc2N(CC(=O)NCc2cccc(OC)c2)C1=O (configuration not stated),i,12.6µM,?,i,i,i
O=C(NC1CCCCC1)C(c1ccc(F)cc1)N(Cc1ccco1)C(=O)Cn1nnc2ccccc21 (configuration not stated),i,16µM,?,i,i,i
CC(CCC(=O)O)(c1cc(Br)c(O)c(Br)c1)c1cc(Br)c(O)c(Br)c1,i[15.4 µM],1.3µM,?,i,i[15.4 µM],i[11 µM]
CC(=O)C1(O)C(C)CC2C3CCC4CC(O)CCC4(C)C3=CCC21C (configuration not stated),i,13µM,?,i,i,i
COc1ccc2nc3c(c(-c4ccccc4)c2c1)CCC3,i,25.1µM,?,i,i,i
CCC[C@@H]1C[C@@]1(CCC)C(NC(=O)OCc1ccccc1)c1ccc(-c2ccccc2)cc1 (some centres not stated),i,i,i,i,i,?
c1ccc(COn2c(-c3ccccc3)nc3c2CCc2nonc2-3)cc1,i,25µM,?,i,i,i
CC(NC(=O)c1cc(-c2ccc(O)cc2)on1)c1ccccc1 (configuration not stated),i,i,nt,i,i,i
CCN(CCCCOC(=O)c1ccc(OC)c(OC)c1)[C@@H](C)Cc1ccc(OC)cc1,i,i,nt,i,i,i
Cc1cccc(N(C(=O)Cn2nnc3ccccc32)C(C(=O)NCc2ccco2)c2ccncc2)c1C (configuration not stated),i,i,i,i,i,i
C[N+](C)(C)CCN[N@@+]1(C)CCCc2ccccc21,i[15.4 µM],i[11.4 µM],i[11.4 µM],i,i[15.4 µM],i[11 µM]
N#Cc1cccc(-c2nccc(-n3ccnc3)n2)c1,i,i,i,i,i,i
CCNc1ccc(S(=O)(=O)C(F)(F)F)cc1NC(=O)C12CCC(CC1)C2,i,15.8µM,?,i,i,i
Cc1cc(C)nc(-n2nc(C)cc2NC(=O)CN2CCc3ccccc3C2)n1,i,25µM,?,i,i,i
Cc1ccc(CN(C)C(=O)c2ccccc2Oc2ccccc2)o1,i,32µM,?,i,i,i
CCN(CC)S(=O)(=O)c1cccc(-c2nnc(SCCOc3ccccc3)o2)c1,i,7.94µM,?,i,i,?
COc1ccc(S(=O)(=O)N2CCC(C(=O)N3CCc4ccccc4C3)CC2)cc1,i,32µM,?,i,i,i
CCCNC(=O)c1cc(-c2ccc(O)cc2)on1,i,i,i,i,i,i
Cc1cc2c(c(=O)o1)[C@H](O)[C@H]1O[C@@H]1C2=O,i[15.4 µM],i[11.4 µM],i[11.4 µM],nt,i[15.4 µM],nt
Cc1ccc(C)c(OCCCC(=O)Nc2ccc(N3CCOCC3)cc2)c1,i,i,i,i,i,i
COc1cccc(C2C=C(c3ccc(Br)s3)Nc3ncnn32)c1OC (configuration not stated),i,i,20µM,i,i,i
C[C@H](C(=O)c1ccccc1)[C@@H](c1ccccc1)N1CCOCC1,i[15.4 µM],?,?,i,i[15.4 µM],i[11 µM]
Cc1ccc(-n2nc(C)c(C3C(C#N)=C(N)OC4=C3C(=O)CC(C)(C)C4)c2Cl)cc1 (configuration not stated),i,25µM,?,i,i,i
SMILES,BRCT inh green,HEK293 cAMP cs,TSHR ag,YjeE inh,BRCT PPI red,Hsp90 Hop PPI
CC(C)[C@H]1C(=O)C(C(N)=O)=C(O)[C@]2(O)C(=O)C3=C(O)c4c(O)ccc(N(C)C)c4C[C@H]3C[C@@H]12,i,i,i,i,i,?
Cc1ccc(-c2nnc(CSc3nnc(COc4ccccc4)n3-c3ccccc3)o2)cc1,i,25.1µM,?,i,i,i
COc1ccccc1C(=O)N1CCN(c2cccc(Cl)c2)CC1,i,?,?,i,i,i
Nc1ccn([C@H]2CC[C@H](CO)O2)c(=O)n1,nt,?,?,i,nt,i
Cc1ccc(OCc2nc(C#N)c(NCc3ccc4c(c3)OCO4)o2)cc1,i,16µM,?,i,i,?
Nc1nnc(-c2ccco2)s1,i,i,i,i,i,i
CC(c1ccco1)N(C(=O)COc1ccc(Cl)cc1)c1ccccn1 (configuration not stated),i,i,i,i,i,i
CCN(C(=O)c1cc2cc3ccc(C)cc3nc2o1)c1ccc(OC)cc1,i,40µM,?,i,i,i
CC(C)(C)n1nnnc1C(c1ccccc1)N1CCc2ccccc2C1 (configuration not stated),i,?,?,i,i,i
CCC(c1nnnn1CCc1ccccc1)N(Cc1ccco1)Cc1cc2cccc(C)c2[nH]c1=O (configuration not stated),i,15.8µM,?,i,i,i
OCC1OC(/C=C\c2ccccc2)C=CC1Oc1ccc2c(c1)OCO2 (configuration not stated),i[15.4 µM],3.98µM,?,nt,i[15.4 µM],nt
Cc1ccc(-c2nc3nc4ccccc4nc3n2Cc2ccco2)cc1,i,25.1µM,?,i,i,i
COC1=CC(=O)C(O)=C/C1=C\C=C\c1ccccc1,i,nt,nt,nt,i,nt
Cc1ccnc(SCC(=O)Nc2sc3c(c2C#N)CCCC3)n1,i,20µM,?,i,i,i
COc1ccc(S(=O)(=O)N(CC(=O)Nc2ccc3c(c2)OCO3)c2ccccc2OC)cc1,i,i,6.3µM,i,i,i
COc1cc(OC)cc(C(=O)N(Cc2nc(-c3cccc(C)c3)no2)C(C)C)c1,i,31.6µM,?,i,i,i
O=C(Nc1cnn(Cc2ccc(F)cc2)c1)c1cc(-c2ccc(Br)cc2)on1,i,i,i,i,i,i
CC1(C)OCC(CSC2=C(SCC3COC(C)(C)O3)C(=O)c3ncccc3C2=O)O1 (configuration not stated),i,i,i,?,i,15.8µM
COc1ccc2c(c1)c(=O)oc1cc(OCC(=O)N3CCCC(C)C3)ccc12 (configuration not stated),i,31.6µM,?,i,i,i
CCC(Sc1nnc(C)s1)C(=O)Nc1nccs1 (configuration not stated),i,25µM,?,i,i,i
COC(=O)c1cc(CSc2nnc(-c3ccccc3)c(-c3ccccc3)n2)oc1C,i,i,i,i,i,i
O=C1CCCC=C1[C@@H](O)CCOC(c1ccccc1)(c1ccccc1)c1ccccc1,i[15.4 µM],?,?,nt,i[15.4 µM],nt
CN(C)CCCCNC(=O)c1ccc(-n2c(=O)c(=O)[nH]c3ccccc32)cc1,i,i,i,nt,i,nt
CC(C)C(=O)Cc1ccc2ccccc2n1,i[15.4 µM],i[11.4 µM],i[11.4 µM],i,i[15.4 µM],i[11 µM]
CCOC(=O)c1sc(N)c(C(=O)Nc2ccc(C)cc2C)c1C,i,i,i,nt,i,nt
COC(=O)c1ccccc1NC(=O)c1ccccc1OC,i,16µM,?,i,i,?

# Screens: PubChem, National Center for Advancing Translational Sciences (NCATS)
